About 2,100 (0.53%) of roughly 400,000 compounds were called active. Not shown: some 14% with an inconclusive outcome. The rule behind the calls is not given here. This excerpt belongs to a sample that is enriched for actives.

Chain of Ataxin-2 (Homo sapiens) (Q99700 whole entry): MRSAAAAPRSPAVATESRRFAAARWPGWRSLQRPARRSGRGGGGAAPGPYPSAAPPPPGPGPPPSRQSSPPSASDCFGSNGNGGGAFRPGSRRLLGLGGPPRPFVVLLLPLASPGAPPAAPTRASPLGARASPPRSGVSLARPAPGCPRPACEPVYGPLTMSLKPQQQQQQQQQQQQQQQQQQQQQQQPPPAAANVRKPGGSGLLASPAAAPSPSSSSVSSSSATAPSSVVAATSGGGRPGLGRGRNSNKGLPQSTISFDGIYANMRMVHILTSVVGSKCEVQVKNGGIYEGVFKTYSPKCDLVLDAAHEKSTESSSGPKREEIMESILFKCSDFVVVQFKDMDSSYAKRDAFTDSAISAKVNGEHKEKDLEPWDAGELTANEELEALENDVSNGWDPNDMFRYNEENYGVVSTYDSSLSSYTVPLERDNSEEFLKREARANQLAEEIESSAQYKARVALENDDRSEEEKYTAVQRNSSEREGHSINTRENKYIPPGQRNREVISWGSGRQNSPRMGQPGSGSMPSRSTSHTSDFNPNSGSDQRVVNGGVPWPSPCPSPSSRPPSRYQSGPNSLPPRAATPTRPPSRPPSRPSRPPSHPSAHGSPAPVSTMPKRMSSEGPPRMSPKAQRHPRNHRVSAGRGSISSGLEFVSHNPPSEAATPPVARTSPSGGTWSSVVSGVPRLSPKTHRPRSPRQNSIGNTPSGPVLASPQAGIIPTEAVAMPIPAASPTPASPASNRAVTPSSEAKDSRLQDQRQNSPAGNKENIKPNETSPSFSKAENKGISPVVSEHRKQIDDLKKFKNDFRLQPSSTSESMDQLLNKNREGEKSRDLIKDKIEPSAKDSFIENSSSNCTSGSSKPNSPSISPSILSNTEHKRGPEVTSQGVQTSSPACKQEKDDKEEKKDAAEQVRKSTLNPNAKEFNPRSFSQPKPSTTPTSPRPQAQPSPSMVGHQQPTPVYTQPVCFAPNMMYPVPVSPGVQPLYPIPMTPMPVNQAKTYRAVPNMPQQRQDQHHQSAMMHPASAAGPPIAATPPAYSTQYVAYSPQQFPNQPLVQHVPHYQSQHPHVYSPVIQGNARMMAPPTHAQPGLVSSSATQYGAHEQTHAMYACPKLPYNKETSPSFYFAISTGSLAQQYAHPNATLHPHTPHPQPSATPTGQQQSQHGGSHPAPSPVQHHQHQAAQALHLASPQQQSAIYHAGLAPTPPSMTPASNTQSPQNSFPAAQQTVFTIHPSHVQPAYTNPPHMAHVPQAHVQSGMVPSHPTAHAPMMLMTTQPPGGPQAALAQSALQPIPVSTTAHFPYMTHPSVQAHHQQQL

The experiment has as its target Ataxin-2 (Homo sapiens) (UniProt Q99700). Briefly: qHTS for Inhibitors of ATXN expression. The format is functional. Background: qHTS replaces the single test concentration by a dilution series.
Turning to `Cc1cc(C(=O)NNC(=O)c2ccc(C(F)(F)F)cc2)no1`, the Potency entry is “inactive”.
The entry for `CCc1ccccc1NC(=O)c1sc2nc(C)cc(C)c2c1N` is “inactive”; for `CC(=O)Nc1ccc(NC(=O)CSc2ccc3nnc(CCNC(=O)c4ccccc4)n3n2)cc1` it is “inactive”.
The entry for `COc1ccc(/C=c2\s/c(=C(/C#N)C(=O)NCc3ccco3)n(-c3ccccc3)c2=O)cc1` is “inactive”; for `C/C(=N\NC(=O)c1cc2ccccc2cc1O)c1ccc(C)o1` it is “inactive”.
In the case of `Oc1ccccc1/C=N/n1c(S)nnc1COc1ccccc1` it was “inactive”.
Take `CCc1nnc(NC(=O)c2sc3nc4c(cc3c2N)CCCCCC4)s1`: the Potency entry is “inactive”.
In the case of `Cc1cc(-c2sccc2Br)nc(-n2cccc2)n1` it was “inactive”.
For `C=CCn1c(N)c(C(=O)OC(C)(C)C)c2nc3ccccc3nc21`, the Potency result is “inactive”.
In the case of `CCCOc1ccc(C2c3c(-c4ccccc4O)n[nH]c3C(=O)N2CCCOCC)cc1OCC` (stereo not given) it was 22.4 µM (active).
The entry for `CC(=O)c1ccc(N2CCN(C(=O)COc3ccc4ccccc4c3)CC2)cc1` is “inactive”.
The entry for `CCn1nc(NC(=O)Cc2ccc(OC)cc2)c2cc3cccc(C)c3nc21` is “inactive”.
Turning to `CCN(c1ccc(OCC(=O)OCC(=O)Nc2ccc(F)c(F)c2F)cc1)S(=O)(=O)c1ccccc1`, the Potency result is “inactive”.
The entry for `CCNc1nc(N)c(C(=O)C23CC4CC(CC(C4)C2)C3)s1` is “inactive”; for `O=C(O)CCNc1nc(-c2ccccc2)c2cc(Br)ccc2n1` it is “inactive”.
The entry for `FC(F)(F)c1cnc(C(c2ccccn2)c2nc[nH]n2)c(Cl)c1` (stereo not given) is “inactive”.
For the molecule `CC1=CN2C(=N)/C(=C/c3cc(Cl)c(O)c(Cl)c3)C(=O)N=C2S1`, the Potency result is “inactive”.
For `Cc1ccc(Sc2nc(C)c([N+](=O)[O-])c(C)c2C#N)cc1`, the Potency entry was “inactive”.
The figure for `CCCc1ccc(S(=O)(=O)N2CCC(c3nnc(-c4cccc(C)c4)o3)CC2)cc1` is 8.91 µM (active); for `COc1ccccc1C(=O)Nc1cccc(N2CCC(NCc3cnn(-c4ccccc4)n3)CC2)c1` it is 28.2 µM (active); for `Cn1c2ccccc2c2cc(C(=O)NNC(=O)CCl)sc21` it is 15 µM (active).
In the case of `COc1ccc(NCC(=O)n2c(C)c(C)c3ccccc32)cc1` it was “inactive”; in that of `Cc1ccc(C(=O)C(C)[n+]2cccc(C(N)=O)c2)cc1` (stereo not given), “inactive”; in that of `Cc1ccc(C2C=C(c3ccc(F)cc3)Nc3nc(CCCO)nn32)cc1` (stereo not given), “inactive”.
The figure for `CCCCCc1cc(=O)oc2c(C(CCN3CCCC(C)C3)c3ccc(OC)cc3)c(OC)cc(OC)c12` (stereo not given) is 31.6 µM (active).
For `CC(C)C[C@H]1CN=C(Nc2ccccc2)N1CCCC1CCCCC1`, the Potency was 22.4 µM (active).
In the case of `Cn1c(=O)c(=O)n(C)c2cc(S(=O)(=O)CCC(=O)NCc3ccccc3)ccc21` it was “inactive”; in that of `Clc1cccc(Cc2c(-c3ccco3)nc3ccc(Br)cn23)c1`, 31.6 µM (active); in that of `Cc1cccc(C2=NN(c3ccccc3)[C@@H](C(=O)N3CCOC3=O)[C@@H]2c2ccc(F)cc2)c1`, “inactive”.
Regarding `COc1ccc(-c2cc(C(=O)Oc3ccccc3)c3cc(C)ccc3n2)cc1`, the Potency was 35.5 µM (active).
For the molecule `CCC(=O)NCCCNc1nc2c(C)cccc2cc1C#N`, the Potency entry is “inactive”.
The entry for `Cc1ccc(O)c(C(=O)CC(=O)c2ccccc2Cl)c1` is “inactive”; for `O=S1(=O)C=C(Sc2nnc(-c3ccccc3)o2)c2ccccc21` it is 11.2 µM (active).
The entry for `O=[N+]([O-])c1ccc(N(c2ccccc2)c2ccccc2)cc1` is “inactive”; for `CCc1ccc(/C(C)=N/NC(=O)c2ccc(-n3cnnn3)cc2)cc1` it is “inactive”.
The entry for `CC(=O)Nc1ccc(-c2ccnc(-c3ccc(NC(C)=O)cc3)n2)cc1` is “inactive”.
Turning to `COc1ccc(CN(CCC(c2ccccc2)c2ccc(OC(C)C)cc2)C(=O)CCl)cc1OC` (stereo not given), the Potency is 6.31 µM (active).
The entry for `N#C/C(=C\c1ccc(N2CCCCC2)o1)C(=O)Nc1cccc(Br)c1` is “inactive”; for `COc1ccc(CCNc2ncnc3c2oc2ccccc23)cc1OC` it is 31.6 µM (active).
The entry for `COc1ccc(/C=N/OCC(=O)N=Nc2c(O)[nH]c3ccc(Br)cc23)cc1` is “inactive”; for `O=C(c1ccc(F)cc1)C1CCN(Cc2ccccc2)CC1` it is “inactive”.
In the case of `CN(C)CCCN=C(S)Nc1ccc(Oc2ccccc2)cc1` it was “inactive”; in that of `O=C(NC(=O)c1ccccc1Cl)C(=O)Nc1ccc(Cl)cc1`, “inactive”; in that of `Cc1ccccc1OCC(=O)Nc1cccc(Cl)c1C`, “inactive”.
For `COc1ccccc1NC(=S)NC(=O)CCc1ccccc1`, the Potency result was “inactive”.
In the case of `CC1(Cc2ccccc2OC(F)(F)F)C(=O)Nc2ccc(-c3ccsc3)cc21` (stereo not given) it was 39.8 µM (active); in that of `Cc1ccc(OCCCCN2CCCCC2)cc1`, “inactive”; in that of `CCC(/C=C1\Sc2ccc(OC)cc2N1CCO)=C\c1sc2ccc(OC)cc2[n+]1CCO`, 17.8 µM (active).
In the case of `CCN(c1ccccc1)c1nc(=O)c2cccnc2s1` it was “inactive”; in that of `CC(C)Cn1c(N)c(C(=O)COC(=O)c2cccnc2Cl)c(=O)n(C)c1=O`, “inactive”.
The entry for `CCOc1ccc2nc3sc(C(=O)N4CCOCC4)c(N)c3cc2c1` is “inactive”; for `ClCc1nnc(-c2cc3c(s2)CCCC3)o1` it is 39.8 µM (active).
Regarding `O=C(Nc1nc2n(n1)C(c1ccccc1)C=C(c1ccccc1)N2)c1ccccc1` (stereo not given), the Potency result was “inactive”.
In the case of `COc1ccc(Cn2cc(C(=O)c3ccc(C)cc3)c(=O)c3cc(OC)c(OC)cc32)cc1` it was 11.2 µM (active); in that of `Cc1c(CN2CCC(CO)(Cc3cccc(C(F)(F)F)c3)CC2)c2ccccc2n1C`, 39.8 µM (active); in that of `O=C(c1ccco1)N1CCN(Cc2cc(=O)oc3cc(O)ccc23)CC1`, “inactive”.
In the case of `COc1ccccc1NC(=O)CN1CCN(CC(=O)Nc2ccc(Cl)c(C(F)(F)F)c2)CC1` it was 44.7 µM (active); in that of `CCCN(CCC)CCCNC(=O)c1cc2c(=O)n(CC)c3ccccc3c2s1`, “inactive”.
With `Cc1cc(N2CCN(C)CC2)nc2ccc(NC(S)=NCCN3CCc4ccccc4C3)cc12`, the Potency was 28.2 µM (active).
As for `CC(C)c1ccc(-n2nc3ccc(N)cc3n2)cc1`, the Potency entry is “inactive”.

The record behind these values is ChEMBL document CHEMBL1201862, “PubChem BioAssay data set” (2004).
